The panel holds about 83,000 compounds, 20% with a hit somewhere; the sample as a whole holds those more often.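 Each cell line was grown in a 96-well plate and treated with one concentration of compound for 48 hours. Values below 10 were considered active.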 A number with no mark means an inactive call.
Each compound was assayed on NCI-H322M lung (assay: NCI-60 one-dose screen, 48 h (100 = growth as untreated, 0 = no growth, -100 = all killed)). Conditions: 10 µM unless noted.

Row | Compound | growth [%]
1 | O=C(Nc1ccc(Cl)cc1)C1=NCCCCN1 | 83.5
2 | Fc1ccc(/C=C/c2cc(/C=C/c3ccc(F)cc3)n(-c3cc(F)cc(F)c3)n2)cc1 | 86.5
3 | Nc1n[nH]c2cccc(C#Cc3cccc(C(=O)Nc4ccc(Cl)c(C(F)(F)F)c4)c3)c12 | 77
4 | CC/C(=C(/c1ccc(Cl)cc1)c1ccc(OCCN2CCCCCC2)cc1)c1ccccc1 | 107
5 | COC(CCP(=O)(c1ccccc1)c1ccccc1)(C(=O)c1ccccc1)c1ccccc1 (centres undefined) | 72.8
6 | CC(=O)CC(=O)c1ccccc1.[Cu+2] | 105
7 | CN1CCN(Cc2ccc(NC(=O)c3cncc(C#Cc4cnc(N)c5ccc(C#N)cc45)c3)cc2C(F)(F)F)CC1 | 26.6
8 | CNC(=O)c1cc(Oc2ccc3nc(NC(=O)NC(C)C)sc3c2)ccn1 | 95.2
9 | N/C(=N\c1nc2ccccc2s1)NC(=O)Nc1ccccc1 | 74.3
10 | CCOC(=O)/C(=C\c1ccccc1Cl)P(=O)(OCC)OCC | 75.4
11 | O=C(/C=C/c1ccc(Cl)cc1)c1ccc(-n2cc(CN3CCN(c4cc5c(cc4F)c(=O)c(C(=O)O)cn5C4CC4)CC3)nn2)cc1 | 78.1
12 | COc1cc2cc(Oc3ccc(NC(=O)Nc4ccc(Cl)c(Cl)c4)cc3)c(C)nc2cc1OCCN1CCCCC1 | 104
13 | CCN(CC)CCN1C(=O)c2c(c(C)c3c(oc4cc(OC)ccc43)c2C)C1=O | 85.3
14 | Cn1ncc(CC(=O)O)c1-n1nnc2cc(Cl)ccc2c1=O | 80.3

From PubChem BioAssay (NCI)
